# Measured values: PubChem BioAssay (Tox21)
# Inconclusive results are not listed. Where a call stands in place of a potency, no number is given. A structure can be active in one record and inactive in another. Activity calls are given as the source filed them. Unless noted, calls come from the whole dose curve; as a rule, active = well fitted curve in the direction sought with a large enough effect in the repeat runs; inconclusive = weak or mixed curves; inactive = no such curve, though single readings can be large; an effect the other way counts as inactive or inconclusive.
# Columns and labels:
# [1] = qHTS assay to identify small molecule antagonists of the thyroid receptor (TR) signaling pathway - cell viability counter screen (AID 743064); note: nearly all actives have a fitted effect of over 50% in size
# How it was run: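 GH3.TRE-Luc rat pituitary cells dosed after 4 hr plating, co-stimulated with T3 at 1 nM final, incubated 23.5 h at 37 C. Viability measured in the same wells by CellTiter-Fluor fluorescence after 30 min further at 37 C.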
# [2] = qHTS assay to identify small molecule antagonists of the thyroid receptor (TR) signaling pathway (AID 743065); note: series mostly up to about 70 µM; nearly all actives have a fitted effect of over 55% in size
# How it was run: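 GH3.TRE-Luc rat pituitary cells (two TREs driving luciferase) were dosed with compound, then stimulated with 1 nM T3 (final) for 23.5 h at 37 C. ONE-Glo luminescence was the read-out, with CellTiter-Fluor fluorescence as the cytotoxicity counter-screen.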
# [3] = tested on: thyroid hormone receptor (rat, GH3 cells); test: qHTS assay to identify small molecule agonists of the thyroid receptor (TR) signaling pathway (AID 743066; calls by dose curve)
# [4] = target: Estrogen receptor (Homo sapiens) (UniProt P03372); test: qHTS assay to identify small molecule antagonists of the estrogen receptor alpha (ER-alpha) signaling pathway (AID 743069; active = well fitted curve in the direction sought with a large enough effect in the signal ratio in the repeat runs, not every such curve was filed as active; the % refers to the signal ratio)
# How it was run: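 HEK293 ER-alpha-UAS-bla GripTite cells, held overnight in 2% charcoal-stripped FBS, 5,000 cells/well, preincubated 4 h, then compound plus 17beta-estradiol for 18 h at 37C. Beta-lactamase read by LiveBLAzer B/G FRET substrate, 2 h at room temperature.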
# [5] = qHTS assay to identify small molecule antagonists of the estrogen receptor alpha (ER-alpha) signaling pathway - cell viability counter screen (AID 743074; calls by dose curve;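 note: HEK293 cells carrying ER-alpha-UAS-bla reporter stimulated with 17beta-estradiol; nearly all actives have a fitted effect of over 45% in size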)
# [6] = target: Estrogen receptor (Homo sapiens) (UniProt P03372); test: qHTS assay to identify small molecule agonists of the estrogen receptor alpha (ER-alpha) signaling pathway (AID 743075; calls by dose curve)
# [7] = target: Estrogen receptor (Homo sapiens) (UniProt P03372); test: qHTS assay to identify small molecule agonists of the estrogen receptor alpha (ER-alpha) signaling pathway using the BG1 cell line (AID 743079); note: nearly all actives have a fitted effect of over 20% in size; note: potency is the fitted concentration of half-maximal effect
# [8] = qHTS assay to identify small molecule antagonists of the estrogen receptor alpha (ER-alpha) signaling pathway using the BG1 cell line (AID 743080; calls by dose curve;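 note: BG1 cells stimulated with 17beta-estradiol alongside compound; series mostly up to about 70 µM; nearly all actives have a fitted effect of over 25% in size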)
# How it was run: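 BG1Luc4E2, endogenous ER-alpha, 4xERE-luc; 5 d charcoal-stripped FBS, phenol red free; 24 h plating; cpd + 17beta-estradiol 21.5 h, 37 C/5% CO2; CellTiter-Fluor viability 30 min, then ONE-Glo luciferase 30 min RT.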
# [9] = qHTS assay to identify small molecule antagonists of the estrogen receptor alpha (ER-alpha) signaling pathway using the BG1 cell line - cell viability counter screen (AID 743081);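 note: compound given together with 17beta-estradiol as the ER stimulus; series mostly up to about 70 µM; nearly all actives have a fitted effect of over 45% in size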
# [10] = target: Aromatase (Homo sapiens) (UniProt P11511); test: qHTS assay to identify aromatase inhibitors (AID 743083); note: series mostly up to about 70 µM; nearly all actives have a fitted effect of over 55% in size
# [11] = qHTS assay to identify aromatase inhibitors - cell viability counter screen (AID 743084);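 note: cells stimulated with testosterone during compound exposure; nearly all actives have a fitted effect of over 55% in size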
# [12] = target: Aryl hydrocarbon receptor (Homo sapiens) (UniProt P35869); test: qHTS assay to identify small molecule that activate the aryl hydrocarbon receptor (AhR) signaling pathway (AID 743085); note: nearly all actives have a fitted effect of over 15% in size; note: potency is the fitted concentration of half-maximal effect;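 for activation: HG2L7.5c1 human HepG2 liver cells with stably integrated DRE-driven firefly reporter; series mostly up to about 70 µM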
# How it was run: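 HepG2 cells stably carrying a 20-DRE firefly luciferase reporter (HG2L7.5c1) treated with compound for 24 hr at 37C. Luciferase read by ONE-Glo luminescence, with CellTiter-Fluor viability read first.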
# [13] = qHTS assay to identify small molecule that activate the aryl hydrocarbon receptor (AhR) signaling pathway - cell viability counter screen (AID 743086);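 note: HepG2 liver cells carrying the AhR DRE luciferase reporter; series mostly up to about 70 µM; nearly all actives have a fitted effect of over 45% in size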
# How it was run: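 HepG2-AhR-luc (HG2L7.5c1) cells, 4000/well, treated 24 h at 37 C with compound; viability measured as CellTiter-Fluor fluorescence after 30 min in the same wells as the luciferase read.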
# [14] = target: Peroxisome proliferator-activated receptor gamma (Homo sapiens) (UniProt P37231); test: qHTS assay to identify small molecule agonists of the peroxisome proliferator-activated receptor gamma (PPARg) signaling pathway (AID 743094; active = well fitted activation curve with a large enough effect in the signal ratio in the repeat runs, not every such curve was filed as active; the % refers to the signal ratio)
# How it was run: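 GeneBLAzer PPARg UAS-bla HEK293H cells were plated, rested 5 h, then exposed to compounds for 17 h at 37C. Beta-lactamase activity was read by LiveBLAzer B/G FRET substrate fluorescence after 1 h at room temperature.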
# [15] = target: Peroxisome proliferator-activated receptor gamma (Homo sapiens) (UniProt P37231); test: qHTS assay to identify small molecule antagonists of the peroxisome proliferator-activated receptor gamma (PPARg) signaling pathway (AID 743191; calls by dose curve; note: series mostly up to about 63 µM; nearly all actives have a fitted effect of over 30% in size)
# How it was run: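 GeneBLAzer PPARg UAS-bla HEK293H cells, 5 h post-plating, exposed to compounds 17 h at 37C. LiveBLAzer B/G FRET substrate added for 1 h at room temperature; beta-lactamase reporter read by fluorescence intensity.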
# [16] = qHTS assay to identify small molecule antagonists of the peroxisome proliferator-activated receptor gamma (PPARg) signaling pathway - cell viability counter screen (AID 743194); note: nearly all actives have a fitted effect of over 55% in size
# How it was run: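 Cytotoxicity counter screen in PPARg-bla HEK293H cells, same wells as reporter assay. Compounds plus 50 nM rosiglitazone (final) for 17 h at 37 C, then viability read by CellTiter-Glo luminescence.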
# [17] = qHTS assay for small molecule agonists of the antioxidant response element (ARE) signaling pathway - cell viability counter screen (AID 743203; calls by dose curve; note: nearly all actives have a fitted effect of over 55% in size)
# How it was run: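 ARE-bla HepG2 cells were plated, rested 5 h at 37C/5% CO2, then exposed to compounds in DMSO for 16 h. Viability was read as CellTiter-Glo luminescence after 30 min at room temperature, in the same wells as the ARE screen.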
# [18] = qHTS assay for small molecule activators of the heat shock response signaling pathway - cell viability counter screen (AID 743209); note: nearly all actives have a fitted effect of over 50% in size
# How it was run: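 HSE-bla HeLa cells plated overnight, then exposed to Tox21 compounds (23 nL in DMSO) for 5 h at 37 C. After the bla reporter read, CellTiter-Glo was added in the same wells and luminescence read after 30 min at room temperature.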
# [19] = qHTS assay for small molecule activators of the heat shock response signaling pathway (AID 743210; active = well fitted activation curve with a large enough effect in the signal ratio in the repeat runs, with a control signal flat, not every such curve was filed as active; the % refers to the signal ratio; note: series mostly up to about 63 µM)
# How it was run: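 HSE-bla HeLa cells (beta-lactamase reporter under heat shock response elements), plated overnight, then exposed to compounds 5 h at 37 C; LiveBLAzer B/G FRET substrate added, 2.5 h at room temperature, fluorescence intensity read.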
# [20] = qHTS assay for small molecule agonists of the antioxidant response element (ARE) signaling pathway (AID 743202; active = well fitted activation curve with a large enough effect in the signal ratio in the repeat runs, not every such curve was filed as active; the % refers to the signal ratio; note: potency is the fitted concentration of half-maximal effect)
# How it was run: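 ARE-bla HepG2 cells (beta-lactamase reporter under the antioxidant response element), plated 5 hours, then exposed to compounds 16 hours at 37 C. LiveBLAzer B/G FRET substrate added for 2 hours at room temperature; fluorescence intensity read.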
# Chain of Peroxisome proliferator-activated receptor gamma (Homo sapiens) (P37231 whole entry, looked up): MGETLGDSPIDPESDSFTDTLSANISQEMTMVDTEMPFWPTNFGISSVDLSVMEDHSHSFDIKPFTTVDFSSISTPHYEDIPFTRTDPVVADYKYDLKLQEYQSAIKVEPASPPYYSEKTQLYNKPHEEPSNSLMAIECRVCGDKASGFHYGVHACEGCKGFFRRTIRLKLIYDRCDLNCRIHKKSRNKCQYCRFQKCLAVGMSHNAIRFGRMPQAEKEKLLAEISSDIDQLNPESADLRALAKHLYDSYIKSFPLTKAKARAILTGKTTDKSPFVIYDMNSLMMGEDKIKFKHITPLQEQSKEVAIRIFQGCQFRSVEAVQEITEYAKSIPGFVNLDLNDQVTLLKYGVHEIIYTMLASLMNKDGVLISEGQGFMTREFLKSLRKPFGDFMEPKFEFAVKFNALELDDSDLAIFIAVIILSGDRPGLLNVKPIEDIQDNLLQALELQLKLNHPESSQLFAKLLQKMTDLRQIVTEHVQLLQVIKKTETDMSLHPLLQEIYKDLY
# Chain of Estrogen receptor (Homo sapiens) (P03372 whole entry, looked up): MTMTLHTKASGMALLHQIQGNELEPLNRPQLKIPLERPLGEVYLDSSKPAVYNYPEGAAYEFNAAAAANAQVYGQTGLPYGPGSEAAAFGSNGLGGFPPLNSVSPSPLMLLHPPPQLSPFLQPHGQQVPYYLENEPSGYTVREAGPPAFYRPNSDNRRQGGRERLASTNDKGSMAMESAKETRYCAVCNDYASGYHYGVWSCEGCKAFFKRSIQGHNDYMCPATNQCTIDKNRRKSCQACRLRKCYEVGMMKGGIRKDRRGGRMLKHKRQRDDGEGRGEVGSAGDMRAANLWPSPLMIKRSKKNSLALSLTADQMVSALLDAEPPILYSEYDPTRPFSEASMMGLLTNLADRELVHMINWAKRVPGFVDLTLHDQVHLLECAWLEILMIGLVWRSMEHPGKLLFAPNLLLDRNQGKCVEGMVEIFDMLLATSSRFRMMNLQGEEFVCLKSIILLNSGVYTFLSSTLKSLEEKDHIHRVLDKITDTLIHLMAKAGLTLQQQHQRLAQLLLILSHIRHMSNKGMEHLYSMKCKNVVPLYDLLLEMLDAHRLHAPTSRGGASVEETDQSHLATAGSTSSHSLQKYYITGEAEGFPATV
# Chain of Aryl hydrocarbon receptor (Homo sapiens) (P35869 whole entry, looked up): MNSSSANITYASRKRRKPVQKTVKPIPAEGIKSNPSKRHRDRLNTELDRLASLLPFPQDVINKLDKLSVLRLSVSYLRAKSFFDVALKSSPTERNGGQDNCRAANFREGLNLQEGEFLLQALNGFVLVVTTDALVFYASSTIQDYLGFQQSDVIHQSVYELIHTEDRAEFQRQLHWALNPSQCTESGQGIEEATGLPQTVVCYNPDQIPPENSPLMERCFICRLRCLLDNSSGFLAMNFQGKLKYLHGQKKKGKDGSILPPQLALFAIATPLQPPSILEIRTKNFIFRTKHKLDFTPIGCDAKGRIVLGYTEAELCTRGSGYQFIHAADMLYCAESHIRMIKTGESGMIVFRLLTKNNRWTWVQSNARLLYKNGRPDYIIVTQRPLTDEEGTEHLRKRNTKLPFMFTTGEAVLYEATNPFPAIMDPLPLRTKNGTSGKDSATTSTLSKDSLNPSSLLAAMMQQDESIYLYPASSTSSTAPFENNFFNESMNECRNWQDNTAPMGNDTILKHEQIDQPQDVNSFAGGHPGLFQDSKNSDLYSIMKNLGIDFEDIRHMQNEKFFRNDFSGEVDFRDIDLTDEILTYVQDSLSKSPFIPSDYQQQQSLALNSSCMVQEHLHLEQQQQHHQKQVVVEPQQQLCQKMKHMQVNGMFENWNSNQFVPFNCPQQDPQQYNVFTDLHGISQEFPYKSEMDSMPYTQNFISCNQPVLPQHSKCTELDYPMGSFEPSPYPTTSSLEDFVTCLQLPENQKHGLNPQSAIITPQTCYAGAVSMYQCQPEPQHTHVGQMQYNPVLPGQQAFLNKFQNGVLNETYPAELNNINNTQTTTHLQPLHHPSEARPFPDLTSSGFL
# Chain of Aromatase (Homo sapiens) (P11511 whole entry, looked up): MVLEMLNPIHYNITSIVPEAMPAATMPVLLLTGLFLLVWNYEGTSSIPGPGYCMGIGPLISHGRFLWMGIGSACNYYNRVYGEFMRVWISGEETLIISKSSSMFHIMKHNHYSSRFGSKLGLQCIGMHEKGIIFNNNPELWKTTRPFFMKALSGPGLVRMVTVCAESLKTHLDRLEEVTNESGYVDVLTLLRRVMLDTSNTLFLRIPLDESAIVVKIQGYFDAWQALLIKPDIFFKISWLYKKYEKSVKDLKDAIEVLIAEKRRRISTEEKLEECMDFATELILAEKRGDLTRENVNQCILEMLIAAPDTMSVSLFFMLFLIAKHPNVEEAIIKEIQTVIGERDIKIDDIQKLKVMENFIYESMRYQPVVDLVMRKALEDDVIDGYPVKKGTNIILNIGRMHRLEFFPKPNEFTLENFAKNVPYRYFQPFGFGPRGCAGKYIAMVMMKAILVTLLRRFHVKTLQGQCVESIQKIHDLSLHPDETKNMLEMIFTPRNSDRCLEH
SMILES,Potency [1],Potency [2],outcome [3],outcome [4],outcome [5],outcome [6],Potency [7],Potency [8],outcome [9],Potency [10],Potency [11],Potency [12],Potency [13],outcome [14],Potency [15],outcome [16],outcome [17],outcome [18],outcome [19],Potency [20]
C=C(C)C1CCC(C)(O)CC1 (centres undefined),inactive,inactive,inactive,inactive,inactive,inactive,inactive,inactive,inactive,inactive,inactive,inactive,inactive,inactive,inactive,inactive,inactive,inactive,inactive,–
CCOC(=O)c1ccc(OC(=O)CCCCCN=C(N)N)cc1,inactive,inactive,inactive,inactive,inactive,inactive,14.3 µM (active),inactive,inactive,inactive,inactive,inactive,inactive,inactive,inactive,–,–,inactive,inactive,inactive
CCCCCCCCOS(=O)(=O)O,inactive,inactive,inactive,inactive,inactive,inactive,inactive,inactive,inactive,inactive,inactive,inactive,inactive,inactive,inactive,inactive,inactive,inactive,–,inactive
O=C(CS(=O)Cc1ccco1)NC/C=C\COc1cc(CN2CCCCC2)ccn1 (centres undefined),inactive,inactive,inactive,inactive,inactive,inactive,inactive,inactive,inactive,inactive,inactive,inactive,inactive,inactive,inactive,inactive,inactive,inactive,inactive,inactive
O=C1O[C@@H]2[C@@H](O)[C@H](O)O[C@@H]2[C@H]1O,inactive,inactive,inactive,inactive,inactive,inactive,inactive,inactive,inactive,inactive,inactive,inactive,inactive,inactive,inactive,inactive,inactive,–,inactive,inactive
CCCCN,inactive,inactive,inactive,inactive,inactive,inactive,inactive,inactive,inactive,inactive,inactive,inactive,inactive,inactive,–,inactive,inactive,inactive,–,inactive
C=C(C)C(=O)OCCOP(=O)(O)OCCOC(=O)C(=C)C,inactive,inactive,inactive,inactive,inactive,inactive,inactive,inactive,inactive,inactive,inactive,inactive,inactive,inactive,inactive,inactive,inactive,inactive,inactive,–
O=C1c2ccccc2C(=O)c2cc(S(=O)(=O)O)ccc21,inactive,inactive,inactive,inactive,inactive,inactive,inactive,inactive,inactive,inactive,inactive,inactive,–,inactive,inactive,inactive,inactive,inactive,–,inactive
C=C1CC/C=C(\C)CC[C@@H]2[C@@H]1CC2(C)C,inactive,inactive,inactive,inactive,inactive,inactive,inactive,inactive,inactive,inactive,inactive,inactive,–,inactive,inactive,inactive,inactive,–,inactive,–
Nc1ccc(S(=O)(=O)Nc2ccc(Cl)nn2)cc1,inactive,inactive,inactive,inactive,inactive,inactive,inactive,inactive,inactive,inactive,inactive,–,inactive,inactive,inactive,inactive,inactive,inactive,inactive,–
CCOC(=O)c1ncn2c1CN(C)C(=O)c1cc(F)ccc1-2,inactive,inactive,inactive,inactive,inactive,inactive,inactive,inactive,inactive,inactive,inactive,inactive,–,inactive,inactive,inactive,inactive,inactive,inactive,inactive
O=C(CCNNC(=O)c1ccncc1)NCc1ccccc1,inactive,inactive,inactive,inactive,inactive,inactive,inactive,inactive,inactive,inactive,inactive,–,inactive,–,–,inactive,–,–,inactive,inactive
Nc1ccc2cc(S(=O)(=O)O)cc(O)c2c1,inactive,inactive,inactive,inactive,inactive,inactive,inactive,inactive,inactive,inactive,inactive,27.1 µM (active),–,inactive,inactive,inactive,inactive,inactive,inactive,–
COc1ccc(-c2cc(=O)c3c(O)cc(O[C@@H]4O[C@H](CO[C@@H]5O[C@@H](C)[C@H](O)[C@@H](O)[C@H]5O)[C@@H](O)[C@H](O)[C@H]4O)cc3o2)cc1O,inactive,inactive,inactive,inactive,inactive,inactive,inactive,inactive,inactive,inactive,inactive,29.8 µM (active),inactive,inactive,–,inactive,–,inactive,–,–
CCCCOCCOC(=O)COc1nc(Cl)c(Cl)cc1Cl,inactive,inactive,inactive,inactive,inactive,inactive,inactive,inactive,inactive,inactive,inactive,inactive,inactive,inactive,–,inactive,inactive,inactive,–,–
CC(C)(C)c1n[nH]c(=S)n(N)c1=O,inactive,inactive,inactive,inactive,inactive,inactive,inactive,inactive,inactive,inactive,inactive,–,inactive,–,–,inactive,inactive,inactive,inactive,inactive

SMILES,Potency [1],Potency [2],outcome [3],outcome [4],outcome [5],outcome [6],Potency [7],Potency [8],outcome [9],Potency [10],Potency [11],Potency [12],Potency [13],outcome [14],Potency [15],outcome [16],outcome [17],outcome [18],outcome [19],Potency [20]
CC(C)=O,inactive,inactive,inactive,inactive,inactive,inactive,inactive,inactive,inactive,inactive,inactive,inactive,–,inactive,–,inactive,inactive,inactive,inactive,inactive
NNc1nnc(NN)c2ccccc12,inactive,inactive,inactive,inactive,inactive,inactive,inactive,inactive,inactive,inactive,inactive,29.8 µM (active),–,inactive,inactive,inactive,–,inactive,inactive,inactive
CCC(C)NC(N)=O (centres undefined),inactive,inactive,inactive,inactive,inactive,inactive,inactive,inactive,inactive,inactive,–,–,inactive,inactive,–,inactive,inactive,inactive,–,–
O=C(OCc1ccccc1)C(=O)OCc1ccccc1,inactive,inactive,inactive,inactive,inactive,inactive,inactive,inactive,inactive,inactive,inactive,inactive,–,inactive,inactive,inactive,inactive,inactive,–,–
O=C(O)Cc1ccc(Cl)cc1Cl,inactive,inactive,inactive,inactive,inactive,inactive,inactive,inactive,inactive,inactive,inactive,inactive,–,inactive,inactive,inactive,inactive,inactive,inactive,inactive
Oc1cn2c(n1)Nc1ccc(Cl)c(Cl)c1C2,inactive,inactive,inactive,inactive,inactive,inactive,inactive,inactive,inactive,inactive,inactive,23.7 µM (active) and inactive,–,inactive,–,inactive,–,–,–,–
CCCCCCCCSCC,inactive,inactive,inactive,inactive,inactive,inactive,inactive,inactive,inactive,inactive,inactive,inactive,inactive,inactive,–,inactive,inactive,inactive,–,–
O=C(O)c1cc(Cl)cc([N+](=O)[O-])c1Cl,inactive,inactive,inactive,inactive,inactive,inactive,inactive,inactive,inactive,inactive,–,inactive,inactive,inactive,inactive,inactive,inactive,inactive,–,–
C[C@@H](O)[C@H]1C(=O)N2C(C(=O)O)=C(SCCN=CN)C[C@H]12,inactive,inactive,inactive,inactive,inactive,inactive,inactive,inactive,inactive,inactive,inactive,–,inactive,inactive,inactive,inactive,inactive,–,inactive,–
CCCCCCN,inactive,inactive,inactive,inactive,inactive,inactive,inactive,inactive,inactive,inactive,inactive,inactive,inactive,–,–,inactive,inactive,inactive,–,inactive
O=C(O)C(=O)Cc1ccccc1,inactive,inactive,inactive,inactive,inactive,inactive,inactive,inactive,inactive,inactive,inactive,inactive,–,–,inactive,–,inactive,inactive,inactive,27.3 µM (active)
CC(=O)OC(C)OC(=O)C(C)c1ccc(-c2ccccc2)c(F)c1 (centres undefined),inactive,inactive,inactive,inactive,inactive,inactive,inactive,inactive,inactive,inactive,inactive,inactive,inactive,inactive,–,inactive,inactive,inactive,inactive,–
COc1ccc(S(=O)(=O)N2c3ccc(Cl)cc3[C@@](O)(c3ccccc3Cl)[C@H]2C(=O)N2CCC[C@@H]2C(N)=O)cc1OC,inactive,inactive,inactive,inactive,inactive,inactive,inactive,inactive,inactive,inactive,inactive,inactive,inactive,–,inactive,inactive,–,inactive,inactive,inactive
CC(=O)CCCCn1c(=O)c2c(ncn2C)n(C)c1=O,inactive,inactive,inactive,inactive,inactive,inactive,inactive,inactive,inactive,inactive,inactive,inactive,–,inactive,inactive,inactive,–,inactive,inactive,inactive
C=C(C)C(=O)OCc1ccccc1,inactive,inactive,inactive,inactive,inactive,inactive,inactive,inactive,inactive,inactive,–,inactive,inactive,inactive,inactive,inactive,inactive,inactive,–,–
